# Source: the supplement of paper PMC11006884
# The full data set covers some 6,500 targets. This sample favours those with a hit. About 2% of all pairs of compound and target were hits. A number with no mark means an inactive call.
# Compound: COC(=O)C#Cc1ccccc1 [methyl 3-phenylpropiolate]
# Experiment: log2 ratio of iodoacetamide-alkyne labeling of the cysteine site, DMSO over compound (competition); higher = stronger covalent engagement of the cysteine by the compound, active = 1 or more
# Settings: 500 µM; treatment time 1 h; system: HEK293T cell lysate
# Procedure, shortened: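 After 1 h at ambient temperature with vehicle or electrophile (500 µM), HEK293T lysate (2 mg/mL) was labelled for 1 h with iodoacetamide alkyne and clicked to sCIP-TMT reagents. Pooled samples were trypsin-digested overnight at 37 °C, streptavidin-enriched, acid-eluted and analysed by Orbitrap Eclipse LC-MS/MS with FAIMS, then quantified in FragPipe over three replicates with duplicate channels. A cysteine's log2 competition ratio is its mean control-channel over mean compound-channel reporter intensity. Cysteines quantified in only one replicate were not included.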
# Sequence of UniProt Q9Y3C8 (Q9Y3C8 whole entry): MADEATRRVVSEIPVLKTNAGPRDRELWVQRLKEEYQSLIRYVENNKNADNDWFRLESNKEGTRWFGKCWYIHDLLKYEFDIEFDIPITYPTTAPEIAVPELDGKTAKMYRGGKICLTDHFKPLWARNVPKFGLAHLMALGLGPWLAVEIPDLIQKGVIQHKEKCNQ
# Sequence of UniProt Q9UKJ3 (Q9UKJ3 whole entry): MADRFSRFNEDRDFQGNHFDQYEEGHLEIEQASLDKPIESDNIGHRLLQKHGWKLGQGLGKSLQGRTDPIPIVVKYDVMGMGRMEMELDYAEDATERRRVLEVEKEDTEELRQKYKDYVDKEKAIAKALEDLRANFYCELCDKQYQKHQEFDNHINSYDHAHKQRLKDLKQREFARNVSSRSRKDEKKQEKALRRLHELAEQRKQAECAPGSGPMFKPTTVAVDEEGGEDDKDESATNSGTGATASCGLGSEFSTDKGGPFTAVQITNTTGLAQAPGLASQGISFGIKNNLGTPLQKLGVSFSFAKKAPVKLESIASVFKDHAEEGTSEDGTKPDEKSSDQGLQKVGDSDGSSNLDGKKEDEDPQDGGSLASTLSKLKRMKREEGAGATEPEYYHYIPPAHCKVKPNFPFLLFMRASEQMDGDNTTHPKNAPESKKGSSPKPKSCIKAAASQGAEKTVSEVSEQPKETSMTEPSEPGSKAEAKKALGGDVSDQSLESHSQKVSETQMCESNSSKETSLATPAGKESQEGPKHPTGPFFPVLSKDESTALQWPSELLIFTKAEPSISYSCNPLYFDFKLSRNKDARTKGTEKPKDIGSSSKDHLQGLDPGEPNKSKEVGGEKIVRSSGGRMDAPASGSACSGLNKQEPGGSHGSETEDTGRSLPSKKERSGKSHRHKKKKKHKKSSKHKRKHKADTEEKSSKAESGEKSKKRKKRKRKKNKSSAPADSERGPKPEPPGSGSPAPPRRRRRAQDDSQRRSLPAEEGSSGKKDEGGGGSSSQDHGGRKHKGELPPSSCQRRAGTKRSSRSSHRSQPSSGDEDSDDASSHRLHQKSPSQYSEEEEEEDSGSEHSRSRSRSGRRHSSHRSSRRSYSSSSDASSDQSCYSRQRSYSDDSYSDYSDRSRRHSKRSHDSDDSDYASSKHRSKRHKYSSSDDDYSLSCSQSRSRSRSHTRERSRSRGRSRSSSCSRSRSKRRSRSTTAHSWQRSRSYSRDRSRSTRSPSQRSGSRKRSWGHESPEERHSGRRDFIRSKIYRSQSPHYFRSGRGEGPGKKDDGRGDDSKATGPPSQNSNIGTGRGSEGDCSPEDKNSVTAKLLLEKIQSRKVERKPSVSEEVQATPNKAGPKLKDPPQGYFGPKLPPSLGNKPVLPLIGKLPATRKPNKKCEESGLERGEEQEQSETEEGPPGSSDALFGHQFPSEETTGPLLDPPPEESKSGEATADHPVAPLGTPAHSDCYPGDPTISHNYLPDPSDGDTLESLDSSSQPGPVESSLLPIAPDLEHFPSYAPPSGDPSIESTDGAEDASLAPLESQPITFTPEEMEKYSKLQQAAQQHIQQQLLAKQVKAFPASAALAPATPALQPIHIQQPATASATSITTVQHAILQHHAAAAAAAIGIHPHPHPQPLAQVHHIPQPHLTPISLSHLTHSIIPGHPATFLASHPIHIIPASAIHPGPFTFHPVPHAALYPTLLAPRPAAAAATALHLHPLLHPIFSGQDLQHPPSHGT
# Sequence of UniProt Q9HB71 (Q9HB71 whole entry): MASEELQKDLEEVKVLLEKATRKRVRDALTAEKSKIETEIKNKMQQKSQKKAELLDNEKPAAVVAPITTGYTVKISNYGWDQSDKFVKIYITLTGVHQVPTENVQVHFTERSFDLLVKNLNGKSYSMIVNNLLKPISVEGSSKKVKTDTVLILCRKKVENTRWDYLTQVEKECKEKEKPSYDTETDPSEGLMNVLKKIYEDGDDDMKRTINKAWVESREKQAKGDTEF
# Sequence of UniProt Q9BV68 (Q9BV68 whole entry, looked up): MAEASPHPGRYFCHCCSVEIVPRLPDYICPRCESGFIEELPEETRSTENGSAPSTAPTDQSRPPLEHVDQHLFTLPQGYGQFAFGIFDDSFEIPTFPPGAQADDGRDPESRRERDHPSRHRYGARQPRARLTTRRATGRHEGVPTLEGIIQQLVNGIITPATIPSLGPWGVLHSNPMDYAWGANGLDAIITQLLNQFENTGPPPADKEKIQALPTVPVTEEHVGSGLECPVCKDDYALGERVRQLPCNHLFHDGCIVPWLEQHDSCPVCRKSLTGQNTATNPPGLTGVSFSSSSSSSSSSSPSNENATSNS
# Sequence of UniProt Q9UBW8 (Q9UBW8 whole entry): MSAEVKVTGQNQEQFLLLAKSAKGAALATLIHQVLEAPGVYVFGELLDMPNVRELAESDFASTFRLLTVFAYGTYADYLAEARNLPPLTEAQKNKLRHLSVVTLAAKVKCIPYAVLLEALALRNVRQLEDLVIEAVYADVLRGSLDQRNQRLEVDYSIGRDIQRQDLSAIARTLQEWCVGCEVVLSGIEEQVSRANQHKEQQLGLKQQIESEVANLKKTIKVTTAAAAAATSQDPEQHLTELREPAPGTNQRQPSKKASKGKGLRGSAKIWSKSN
# Sequence of UniProt Q9BYI3 (Q9BYI3 whole entry): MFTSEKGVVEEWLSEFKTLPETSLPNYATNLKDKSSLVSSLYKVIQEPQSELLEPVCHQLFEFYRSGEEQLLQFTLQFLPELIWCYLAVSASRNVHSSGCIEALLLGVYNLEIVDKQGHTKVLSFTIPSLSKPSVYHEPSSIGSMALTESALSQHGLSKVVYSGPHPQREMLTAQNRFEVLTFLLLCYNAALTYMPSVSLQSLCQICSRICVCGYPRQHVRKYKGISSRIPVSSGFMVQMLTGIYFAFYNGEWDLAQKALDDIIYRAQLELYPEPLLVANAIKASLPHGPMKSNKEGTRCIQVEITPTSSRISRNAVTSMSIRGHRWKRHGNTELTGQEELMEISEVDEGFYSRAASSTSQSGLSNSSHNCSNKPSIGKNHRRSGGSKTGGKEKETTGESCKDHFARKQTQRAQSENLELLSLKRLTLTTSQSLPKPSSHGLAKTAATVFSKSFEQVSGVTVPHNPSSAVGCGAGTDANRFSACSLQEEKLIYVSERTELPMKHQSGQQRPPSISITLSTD
# Sequence of UniProt Q9C0D5 (Q9C0D5 whole entry, looked up): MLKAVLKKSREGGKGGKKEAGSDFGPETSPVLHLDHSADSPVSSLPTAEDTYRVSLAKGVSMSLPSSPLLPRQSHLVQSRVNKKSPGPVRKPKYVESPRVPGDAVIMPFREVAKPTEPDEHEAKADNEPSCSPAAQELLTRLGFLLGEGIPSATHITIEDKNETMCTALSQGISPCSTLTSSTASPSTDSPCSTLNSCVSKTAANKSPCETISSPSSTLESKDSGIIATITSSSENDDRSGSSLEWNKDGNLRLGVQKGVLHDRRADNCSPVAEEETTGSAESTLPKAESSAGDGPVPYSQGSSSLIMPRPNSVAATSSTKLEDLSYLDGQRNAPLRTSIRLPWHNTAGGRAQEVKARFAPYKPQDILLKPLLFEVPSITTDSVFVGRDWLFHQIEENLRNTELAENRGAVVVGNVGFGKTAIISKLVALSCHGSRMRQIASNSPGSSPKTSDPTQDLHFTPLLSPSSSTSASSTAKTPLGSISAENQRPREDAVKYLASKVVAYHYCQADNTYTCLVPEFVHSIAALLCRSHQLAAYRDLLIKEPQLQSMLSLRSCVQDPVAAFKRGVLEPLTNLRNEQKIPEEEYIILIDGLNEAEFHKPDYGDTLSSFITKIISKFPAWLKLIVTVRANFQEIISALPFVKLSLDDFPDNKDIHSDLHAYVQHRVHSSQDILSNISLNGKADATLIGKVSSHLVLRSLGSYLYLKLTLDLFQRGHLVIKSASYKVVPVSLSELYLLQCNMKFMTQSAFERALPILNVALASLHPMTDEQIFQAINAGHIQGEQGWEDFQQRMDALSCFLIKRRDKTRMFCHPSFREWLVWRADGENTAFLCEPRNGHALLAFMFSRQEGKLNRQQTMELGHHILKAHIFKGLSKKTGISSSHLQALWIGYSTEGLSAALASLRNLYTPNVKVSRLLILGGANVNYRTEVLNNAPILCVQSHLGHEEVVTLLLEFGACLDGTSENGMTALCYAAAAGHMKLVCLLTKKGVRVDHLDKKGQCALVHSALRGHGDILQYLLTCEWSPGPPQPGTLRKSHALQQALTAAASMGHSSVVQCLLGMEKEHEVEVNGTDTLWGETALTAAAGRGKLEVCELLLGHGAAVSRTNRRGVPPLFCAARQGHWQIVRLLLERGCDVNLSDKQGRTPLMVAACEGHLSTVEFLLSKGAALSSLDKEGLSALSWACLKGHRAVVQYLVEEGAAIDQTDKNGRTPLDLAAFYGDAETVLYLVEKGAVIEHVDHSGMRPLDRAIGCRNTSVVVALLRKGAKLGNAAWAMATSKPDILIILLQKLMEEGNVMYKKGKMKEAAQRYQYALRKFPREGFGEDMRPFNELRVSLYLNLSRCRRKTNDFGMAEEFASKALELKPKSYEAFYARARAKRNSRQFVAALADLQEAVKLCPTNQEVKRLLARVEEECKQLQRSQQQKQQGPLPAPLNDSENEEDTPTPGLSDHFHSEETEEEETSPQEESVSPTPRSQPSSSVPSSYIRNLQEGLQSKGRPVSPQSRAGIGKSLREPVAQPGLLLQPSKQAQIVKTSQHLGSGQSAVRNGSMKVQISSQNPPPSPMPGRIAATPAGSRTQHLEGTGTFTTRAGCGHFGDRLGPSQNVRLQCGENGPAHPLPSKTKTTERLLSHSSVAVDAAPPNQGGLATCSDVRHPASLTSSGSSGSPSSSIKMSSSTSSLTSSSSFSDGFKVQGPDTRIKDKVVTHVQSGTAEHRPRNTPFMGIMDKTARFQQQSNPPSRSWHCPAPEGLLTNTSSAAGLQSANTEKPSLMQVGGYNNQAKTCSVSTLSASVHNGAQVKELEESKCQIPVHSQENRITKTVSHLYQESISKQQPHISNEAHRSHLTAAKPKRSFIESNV
row,Target,log2 ratio of iodoacetamide-alkyne labeling
1,KCTD5 C28 (UniProt Q9NXV2),0.129
2,FAM120C C14 (UniProt Q9NX05),0.327
3,UFC1 C116 (UniProt Q9Y3C8),0.115
4,EIF2B3 C64 (UniProt Q9NR50),0.548
5,UniProt Q9NUQ3_C127,0.926
6,CACYBP C173 (UniProt Q9HB71),0.182
7,ADD3 C73 (UniProt Q9UEY8),0.00986
8,TRIM33 C153 (UniProt Q9UPN9),0.274
9,MRPS7 C152 (UniProt Q9Y2R9),-0.102
10,ASF1B C172 (UniProt Q9NVP2),1.22 (active)
11,FAM120A C531 (UniProt Q9NZB2),1.68 (active)
12,MDN1 C271 (UniProt Q9NU22),0.728
13,UniProt Q9P2P1_C1222,0.312
14,MBNL1 C27 (UniProt Q9NR56),0.203
15,ZMYM2 C852 (UniProt Q9UBW7),0.581
16,TANC1 C131 (UniProt Q9C0D5),0.487
17,UNK C383 (UniProt Q9C0B0),0.721
18,NOTCH3 C134 (UniProt Q9UM47),1.63 (active)
19,NIT2 C146 (UniProt Q9NQR4),0.119
20,GPATCH8 C569 (UniProt Q9UKJ3),0.815

row,Target,log2 ratio of iodoacetamide-alkyne labeling
1,TBCD C1175 (UniProt Q9BTW9),0.204
2,UniProt Q9NQG6_C111,0.389
3,UniProt Q9H1B7_C385,0.164
4,KIDINS220 C867 (UniProt Q9ULH0),0.436
5,RNF126 C15 (UniProt Q9BV68),0.119
6,UniProt Q9UK61_C429,0.233
7,FAM126A C300 (UniProt Q9BYI3),0.174
8,KCTD5 C6 (UniProt Q9NXV2),0.701
9,AGTPBP1 C567 (UniProt Q9UPW5),1.18 (active)
10,COPS7A C110 (UniProt Q9UBW8),0.0698
11,CPSF3 C655 (UniProt Q9UKF6),0.293
12,UniProt Q9Y5J5_C87,0.486
13,CPSF2 C765 (UniProt Q9P2I0),1.01 (active)
14,UniProt Q9NUQ3_C56,1.97 (active)
15,KIDINS220 C412 (UniProt Q9ULH0),0.0082
16,PPME1 C381 (UniProt Q9Y570),1.48 (active)
17,POLDIP2 C143 (UniProt Q9Y2S7),0.786
18,UTP6 C175 (UniProt Q9NYH9),1.62 (active)
19,DDX19A C224 (UniProt Q9NUU7),0.0835
